Among the data in PubChem BioAssay (EPA / NIEHS) are outcome and AC50 values, retold here.

As usually defined, the AC50 is the midpoint of the concentration-response curve, whichever way the signal moves.

The nature of test [1]: ATG_GAL4_TRANS: Attagene TRANS-FACTORIAL HepG2 Assay for GAL4 (Internal Marker) (AID 2282976; active means hit-call score of the fitted dose curve at least 0.9, where 1 is the maximum). Particulars: HepG2 Attagene TRANS GAL4 internal marker reporter. The procedure, abridged: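 Background-control readout: GAL4-UAS reporter transcript in transiently transfected HepG2 cells after 24 h compound exposure. Measured by RT-PCR, 6-FAM primer extension, HpaI digest and capillary electrophoresis; gain-of-signal fit versus DMSO.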

Test [2] deals with Estrogen-related receptor gamma (Homo sapiens) (UniProt P62508). Put plainly: ATG_ERRg_TRANS: Attagene TRANS-FACTORIAL HepG2 Assay for human Estrogen-Related Receptor gamma (ERRg) (AID 2282977; active means hit-call score of the fitted dose curve at least 0.9, where 1 is the maximum;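 further: hits increase reporter signal over DMSO so potencies reflect activators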). The conditions noted are these: HepG2 Attagene TRANS reporter, ERRg transactivation. The procedure, abridged: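 Induction of reporter transcripts through a chimeric NR-Gal4 protein is quantified in transfected human HepG2 liver cells after 24 h chemical exposure, using RT-PCR with capillary electrophoresis detection and DMSO as baseline.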
Chain of Estrogen-related receptor gamma (Homo sapiens) (P62508 whole entry, looked up, the tested form may be a part): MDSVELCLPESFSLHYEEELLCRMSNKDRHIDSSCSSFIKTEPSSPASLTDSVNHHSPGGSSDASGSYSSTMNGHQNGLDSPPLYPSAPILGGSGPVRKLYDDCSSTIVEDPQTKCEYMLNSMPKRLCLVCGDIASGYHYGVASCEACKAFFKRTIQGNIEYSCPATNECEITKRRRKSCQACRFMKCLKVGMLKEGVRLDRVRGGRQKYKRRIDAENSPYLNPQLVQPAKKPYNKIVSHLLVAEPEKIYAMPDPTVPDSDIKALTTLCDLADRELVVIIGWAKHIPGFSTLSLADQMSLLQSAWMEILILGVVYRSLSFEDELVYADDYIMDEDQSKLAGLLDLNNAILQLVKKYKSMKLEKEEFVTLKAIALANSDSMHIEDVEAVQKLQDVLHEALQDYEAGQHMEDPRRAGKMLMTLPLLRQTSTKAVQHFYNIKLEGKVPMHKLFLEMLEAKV

Test [3] addresses Oxysterols receptor LXR-alpha (Homo sapiens) (UniProt Q13133). Put plainly: ATG_LXRa_TRANS: Attagene TRANS-FACTORIAL HepG2 Assay for human Liver X Receptor alpha (LXRa) (AID 2282980; active means hit-call score of the fitted dose curve at least 0.9, where 1 is the maximum). The conditions noted are these: HepG2 Attagene TRANS reporter, LXRa transactivation. The procedure, abridged: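 HepG2 cells transiently transfected with GAL4-UAS reporter units for chimeric NR-Gal4 proteins, exposed to chemicals for 24 h. Reporter mRNA quantified by RT-PCR and capillary electrophoresis; gain of signal fitted relative to DMSO.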

Test [4] deals with Oxysterols receptor LXR-beta (Homo sapiens) (UniProt P55055). Put plainly: ATG_LXRb_TRANS: Attagene TRANS-FACTORIAL HepG2 Assay for human Liver X Receptor beta (LXRb) (AID 2282981; active means hit-call score of the fitted dose curve at least 0.9, where 1 is the maximum). The conditions noted are these: HepG2 Attagene TRANS GAL4-LXRb reporter, mRNA. The procedure, abridged:
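Measures induction of a Gal4-driven reporter transcript in HepG2 cells expressing an exogenous LXRb-Gal4 fusion. Cells are exposed to compound for 24 h before RNA isolation and RT-PCR with capillary electrophoresis detection.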

The target of test [5] is Hepatocyte nuclear factor 4-alpha (Homo sapiens) (UniProt P41235). Put plainly: ATG_HNF4a_TRANS: Attagene TRANS-FACTORIAL HepG2 Assay for human Hepatocyte Nuclear Factor 4 alpha (HNF4a) (AID 2282982; active means hit-call score of the fitted dose curve at least 0.9, where 1 is the maximum). Particulars: HepG2 HNF4a transactivation reporter, mRNA readout. The method, boiled down:
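In this trans-factorial format, a chimeric HNF4a-GAL4 fusion drives a GAL4-UAS reporter in transfected HepG2 liver cells. After 24 h treatment, reporter mRNA induction is measured by RT-PCR with capillary electrophoresis, relative to DMSO.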

Test [6] can be described thus: ATG_M_06_TRANS: Attagene TRANS-FACTORIAL HepG2 Assay for M06 Transcription Factor (Internal Marker) (AID 2282983; active means hit-call score of the fitted dose curve at least 0.9, where 1 is the maximum). Particulars: HepG2 Attagene TRANS M06 internal marker reporter. The procedure, abridged:
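mRNA levels of a reporter transcript, quantified as FAM fluorescence on capillary electrophoresis, served as readout. HepG2 cells expressing exogenous GAL4-chimera reporter constructs were exposed for 24 h. Gain of signal over DMSO was evaluated.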

Test [7] can be described thus: ATG_M_32_TRANS: Attagene TRANS-FACTORIAL HepG2 Assay for M32 Transcription Factor (Internal Marker) (AID 2282984; active means hit-call score of the fitted dose curve at least 0.9, where 1 is the maximum). The conditions noted are these: HepG2 Attagene TRANS M32 internal marker reporter. The procedure, abridged:
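After 24 h dosing of transfected HepG2 cells, total RNA was reverse-transcribed, reporter sequences PCR-amplified, 6-FAM labelled by primer extension and HpaI-digested before capillary electrophoresis. Signal increase over DMSO was fitted.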

Test [8] has as its target Nuclear receptor subfamily 4 group A member 2 (Homo sapiens) (UniProt P43354). Put plainly: ATG_NURR1_TRANS: Attagene TRANS-FACTORIAL HepG2 Assay for human Nuclear Receptor Related Protein 1 (NURR1) (AID 2282985; active means hit-call score of the fitted dose curve at least 0.9, where 1 is the maximum). Particulars: HepG2 Attagene TRANS reporter, mRNA readout. The procedure, abridged: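 Chimeric NR-Gal4 fusion activity measured in HepG2 after 24 h treatment. Reporter transcripts detected by RT-PCR and capillary electrophoresis fluorescence; positive-direction curve fitting against DMSO.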

The target in test [9] is Transcriptional activator Myb (Homo sapiens) (UniProt P10242). Put plainly: ATG_Myb_CIS: Attagene CIS-FACTORIAL HepG2 Assay for human Myeloblastosis (Myb) Proto-Oncogene Transcription Factor (AID 2282986). Particulars: HepG2 Attagene CIS-FACTORIAL Myb reporter transcription; actives raise or lower the signal. The procedure, abridged:
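HepG2 cells were transiently transfected with cis-regulated multiple reporter transcription units reflecting endogenous Myb activity, then exposed to compound for 24 hours. Reporter mRNA was measured by RT-PCR with capillary electrophoresis; bidirectional fitting versus DMSO baseline.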

In test [10] the target is Nuclear respiratory factor 1 (Homo sapiens) (UniProt Q16656). Put plainly: ATG_NRF1_CIS: Attagene CIS-FACTORIAL HepG2 Assay for human Nuclear Respiratory Factor 1 (NRF1) Orphan Gene (AID 2282987). Particulars: HepG2 NRF1 cis-element reporter, Attagene multiplex; actives raise or lower the signal. The method, boiled down:
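HepG2 cells transiently transfected with multiple reporter transcription units under cis-regulatory promoter control, so endogenous transcription-factor activity is read. After 24 h compound exposure, reporter mRNA quantified by RT-PCR, fluorescent labelling, HpaI digestion and capillary electrophoresis; bidirectional fitting versus DMSO.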

In test [11] the target is Myc proto-oncogene protein (Homo sapiens) (UniProt P01106). Put plainly: ATG_Myc_CIS: Attagene CIS-FACTORIAL HepG2 Assay for human Myelocytomatosis (Myc) Proto-Oncogene Transcription Factor (AID 2282990). Particulars: HepG2, Attagene cis-reporter transcription factor activity; actives raise or lower the signal. The method, boiled down:
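Multiplexed cis-reporter transcription in HepG2 cells after 24 h chemical treatment. Reporter mRNA measured by RT-PCR and capillary electrophoresis fluorescence; activity fitted bidirectionally against DMSO control.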

Test [12] can be described thus: ATG_Oct_MLP_CIS: Attagene CIS-FACTORIAL HepG2 Assay for human Octamer-Binding Transcription Factor (Oct) (AID 2282993). Particulars: HepG2 Attagene cis-factorial Oct reporter, mRNA; actives raise or lower the signal. The procedure, abridged:
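HepG2 cells transiently transfected with cis-promoter-driven multiplexed reporter transcription units, dosed for 24 h. Reporter mRNA quantified by RT-PCR, fluorescent labelling, HpaI digestion and capillary electrophoresis; bidirectional fits versus DMSO baseline.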

In test [13] the target is Cellular tumor antigen p53 (Homo sapiens) (UniProt P04637). Put plainly: ATG_p53_CIS: Attagene CIS-FACTORIAL HepG2 Assay for human p53 Transcription Factor (AID 2282994). The conditions noted are these: HepG2 p53 cis-element reporter, Attagene mRNA; actives raise or lower the signal. The method, boiled down:
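Read-out: reporter mRNA by RT-PCR plus capillary electrophoresis with fluorescence detection. Human HepG2 liver cells carried transfected multi-reporter cis-element constructs, dosed 24 h. Gain or loss of signal fitted bidirectionally against DMSO control.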

Test [14] in a line: BSK_3C_TissueFactor: BioMAP Diversity Plus: 3C Assay for Tissue Factor Biomarker Activity (AID 2282997). The conditions noted are these: BioMAP 3C HUVEC, tissue factor biomarker readout; actives raise or lower the signal. The procedure, abridged: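 Tissue Factor measured by ELISA, 24 h after treatment of primary HUVEC in the BioMAP 3C setting.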
Test [15] is described as follows: BSK_3C_uPAR: BioMAP Diversity Plus: 3C Assay for Urokinase-type plasminogen activator receptor (uPAR) Biomarker Activity (AID 2282998). The conditions noted are these: BioMAP 3C HUVEC, uPAR biomarker ELISA; actives raise or lower the signal. The method, boiled down:
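Human umbilical vein endothelial primary cells were exposed to test chemical for 24 h. Cell-surface uPAR was then quantified by ELISA, and responses were fitted bidirectionally against DMSO as negative control and baseline.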

A short description of test [16]: BSK_3C_VCAM1: BioMAP Diversity Plus: 3C Assay for Vascular cell adhesion molecule 1 (VCAM1) Biomarker Activity (AID 2282999). The conditions noted are these: BioMAP 3C HUVEC, VCAM1 ELISA, cytokine-stimulated; actives raise or lower the signal. The method, boiled down: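 Vascular primary endothelium (human umbilical vein) was exposed to chemicals and assayed 24 h later. VCAM-1 levels came from ELISA, with DMSO serving as baseline for bidirectional fitting.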
A general note: ELISA stands for enzyme-linked immunosorbent assay.

Test [17] concerns the target Glucocorticoid receptor (Homo sapiens) (UniProt P04150). Put plainly: ATG_GR_TRANS: Attagene TRANS-FACTORIAL HepG2 Assay for human Glucocorticoid Receptor (GR) (AID 2282978; active means hit-call score of the fitted dose curve at least 0.9, where 1 is the maximum;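 further: activators score as hits since higher reporter transcript over DMSO is fitted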). Particulars: HepG2 Attagene TRANS GR reporter, mRNA transcription. The method, boiled down: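 HepG2 cells transiently transfected with multiplexed reporter units in which chimeric NR-GAL4 proteins drive GAL4-UAS reporters; 24 h compound exposure. Reporter mRNA measured by RT-PCR, 6-FAM labelling, HpaI digestion and capillary electrophoresis; gain-of-signal fitted versus DMSO.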

The target of test [18] is Bile acid receptor (Homo sapiens) (UniProt Q96RI1). Put plainly: ATG_FXR_TRANS: Attagene TRANS-FACTORIAL HepG2 Assay for Farnesoid X Receptor (FXR) (AID 2282979; active means hit-call score of the fitted dose curve at least 0.9, where 1 is the maximum;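 further: hits raise reporter mRNA above DMSO so AC50 marks FXR activation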). Particulars: HepG2 Attagene TRANS FXR-GAL4 reporter transcription. The method, boiled down: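 HepG2 cells were transiently transfected with GAL4-UAS reporters driven by chimeric NR-Gal4 proteins and dosed for 24 h. Reporter mRNA was quantified by RT-PCR, fluorescent labelling, HpaI digestion and capillary electrophoresis, with gain of signal scored versus DMSO.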
Chain of Bile acid receptor (Homo sapiens) (Q96RI1 whole entry, looked up, the tested form may be a part): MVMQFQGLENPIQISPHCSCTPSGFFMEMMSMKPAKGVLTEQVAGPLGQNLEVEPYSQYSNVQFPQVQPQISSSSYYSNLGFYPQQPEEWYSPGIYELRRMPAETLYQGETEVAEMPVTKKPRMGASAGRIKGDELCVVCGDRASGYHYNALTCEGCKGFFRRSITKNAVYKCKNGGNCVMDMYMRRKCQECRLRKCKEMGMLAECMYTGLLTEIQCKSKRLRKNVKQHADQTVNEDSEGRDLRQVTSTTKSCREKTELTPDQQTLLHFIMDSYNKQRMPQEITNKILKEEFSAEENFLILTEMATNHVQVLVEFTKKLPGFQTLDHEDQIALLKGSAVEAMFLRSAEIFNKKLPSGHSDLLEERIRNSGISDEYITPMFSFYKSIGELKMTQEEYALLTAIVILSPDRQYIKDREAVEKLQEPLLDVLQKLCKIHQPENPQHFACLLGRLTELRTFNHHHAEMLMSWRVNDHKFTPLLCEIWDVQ

Test [19] is described as follows: ATG_NFI_CIS: Attagene CIS-FACTORIAL HepG2 Assay for human Nuclear Factor I (NFI) (AID 2282989). Particulars: HepG2 cis-regulatory reporter, NFI response element transcription; actives raise or lower the signal. The method, boiled down:
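HepG2 cells transiently transfected with cis-element-driven multiplexed reporter transcription units, dosed for 24 h. Reporter mRNA quantified by RT-PCR, fluorescent labelling, HpaI digestion and capillary electrophoresis; bidirectional fit versus DMSO baseline.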

Values joined by “and” are separate entries in the source; they are usually repeats but may differ in a detail not shown here. Identical values can stand only once. Results filed as inconclusive are left out. Where a structure was tested more than once in an assay, its records may differ in their call. Active and inactive are the calls of the source. How the source made its calls, unless noted: active means hit-call score of the fitted dose curve at least 0.9, where 1 is the maximum; inactive means score below 0.9.

Chain of Hepatocyte nuclear factor 4-alpha (Homo sapiens) (P41235 whole entry, looked up, the tested form may be a part): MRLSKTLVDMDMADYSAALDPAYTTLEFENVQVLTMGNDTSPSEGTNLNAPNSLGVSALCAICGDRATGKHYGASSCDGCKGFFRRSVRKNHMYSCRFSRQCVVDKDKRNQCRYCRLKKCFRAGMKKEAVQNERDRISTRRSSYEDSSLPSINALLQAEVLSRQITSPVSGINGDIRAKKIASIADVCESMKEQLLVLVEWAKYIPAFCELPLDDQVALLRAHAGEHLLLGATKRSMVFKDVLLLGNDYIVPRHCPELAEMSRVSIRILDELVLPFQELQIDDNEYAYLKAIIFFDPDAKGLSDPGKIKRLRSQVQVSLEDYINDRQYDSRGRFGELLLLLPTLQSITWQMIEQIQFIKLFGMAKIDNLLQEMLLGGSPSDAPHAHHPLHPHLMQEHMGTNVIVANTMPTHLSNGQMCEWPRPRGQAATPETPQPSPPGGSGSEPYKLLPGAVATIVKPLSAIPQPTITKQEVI
Chain of Nuclear respiratory factor 1 (Homo sapiens) (Q16656 whole entry, looked up): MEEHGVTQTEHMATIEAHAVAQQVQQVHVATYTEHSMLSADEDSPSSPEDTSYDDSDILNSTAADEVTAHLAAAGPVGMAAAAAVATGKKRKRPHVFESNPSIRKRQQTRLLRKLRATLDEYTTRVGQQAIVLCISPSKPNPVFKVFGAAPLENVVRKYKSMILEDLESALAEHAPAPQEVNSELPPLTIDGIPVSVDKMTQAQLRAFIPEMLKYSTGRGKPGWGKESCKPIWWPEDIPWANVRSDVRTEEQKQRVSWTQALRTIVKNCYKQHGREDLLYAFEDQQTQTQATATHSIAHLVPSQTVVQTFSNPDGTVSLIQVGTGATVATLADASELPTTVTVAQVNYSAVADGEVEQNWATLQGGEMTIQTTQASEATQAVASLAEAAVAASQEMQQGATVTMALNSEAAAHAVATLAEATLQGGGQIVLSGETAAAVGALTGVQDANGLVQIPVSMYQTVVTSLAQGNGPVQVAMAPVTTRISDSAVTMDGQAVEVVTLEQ
Chain of Cellular tumor antigen p53 (Homo sapiens) (P04637 whole entry, looked up): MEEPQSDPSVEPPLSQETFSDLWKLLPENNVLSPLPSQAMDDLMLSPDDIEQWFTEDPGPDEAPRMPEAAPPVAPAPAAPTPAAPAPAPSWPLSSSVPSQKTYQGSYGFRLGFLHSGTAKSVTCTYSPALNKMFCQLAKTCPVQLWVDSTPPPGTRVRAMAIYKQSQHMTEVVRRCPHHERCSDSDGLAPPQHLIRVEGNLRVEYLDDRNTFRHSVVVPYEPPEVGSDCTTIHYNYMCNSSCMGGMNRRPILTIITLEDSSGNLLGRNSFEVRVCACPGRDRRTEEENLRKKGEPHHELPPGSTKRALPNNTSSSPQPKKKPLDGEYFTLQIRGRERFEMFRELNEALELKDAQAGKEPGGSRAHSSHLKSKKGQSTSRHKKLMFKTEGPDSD
Chain of Oxysterols receptor LXR-alpha (Homo sapiens) (Q13133 whole entry, looked up, the tested form may be a part): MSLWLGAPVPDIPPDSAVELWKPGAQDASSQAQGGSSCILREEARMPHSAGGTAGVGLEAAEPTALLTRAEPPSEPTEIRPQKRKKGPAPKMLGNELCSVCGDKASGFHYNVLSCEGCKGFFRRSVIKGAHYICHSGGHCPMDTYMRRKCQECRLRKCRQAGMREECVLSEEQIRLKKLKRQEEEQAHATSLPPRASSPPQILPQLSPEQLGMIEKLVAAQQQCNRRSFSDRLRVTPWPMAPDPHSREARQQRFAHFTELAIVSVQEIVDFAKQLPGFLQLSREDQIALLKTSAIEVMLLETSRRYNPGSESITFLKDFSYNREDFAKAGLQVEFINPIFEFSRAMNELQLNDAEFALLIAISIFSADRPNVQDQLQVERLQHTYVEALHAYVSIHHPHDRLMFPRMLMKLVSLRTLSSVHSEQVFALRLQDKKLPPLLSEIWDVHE
Chain of Nuclear receptor subfamily 4 group A member 2 (Homo sapiens) (P43354 whole entry, looked up, the tested form may be a part): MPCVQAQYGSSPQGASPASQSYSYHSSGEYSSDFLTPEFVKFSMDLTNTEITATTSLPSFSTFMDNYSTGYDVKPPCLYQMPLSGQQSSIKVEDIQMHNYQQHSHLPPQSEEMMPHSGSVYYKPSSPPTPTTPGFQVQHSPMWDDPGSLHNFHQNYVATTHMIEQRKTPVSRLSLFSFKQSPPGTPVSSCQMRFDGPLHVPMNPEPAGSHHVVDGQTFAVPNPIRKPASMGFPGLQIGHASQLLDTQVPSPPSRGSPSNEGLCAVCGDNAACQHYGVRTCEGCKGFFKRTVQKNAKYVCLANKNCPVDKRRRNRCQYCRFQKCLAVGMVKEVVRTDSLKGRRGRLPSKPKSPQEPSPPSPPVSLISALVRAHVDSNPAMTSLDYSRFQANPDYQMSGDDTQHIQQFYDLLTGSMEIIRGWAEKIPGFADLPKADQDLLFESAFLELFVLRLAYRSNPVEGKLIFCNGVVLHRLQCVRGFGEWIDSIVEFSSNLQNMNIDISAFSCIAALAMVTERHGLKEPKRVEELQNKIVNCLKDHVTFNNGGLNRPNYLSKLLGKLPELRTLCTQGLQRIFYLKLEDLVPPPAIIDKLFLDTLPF
Chain of Myc proto-oncogene protein (Homo sapiens) (P01106 whole entry, looked up): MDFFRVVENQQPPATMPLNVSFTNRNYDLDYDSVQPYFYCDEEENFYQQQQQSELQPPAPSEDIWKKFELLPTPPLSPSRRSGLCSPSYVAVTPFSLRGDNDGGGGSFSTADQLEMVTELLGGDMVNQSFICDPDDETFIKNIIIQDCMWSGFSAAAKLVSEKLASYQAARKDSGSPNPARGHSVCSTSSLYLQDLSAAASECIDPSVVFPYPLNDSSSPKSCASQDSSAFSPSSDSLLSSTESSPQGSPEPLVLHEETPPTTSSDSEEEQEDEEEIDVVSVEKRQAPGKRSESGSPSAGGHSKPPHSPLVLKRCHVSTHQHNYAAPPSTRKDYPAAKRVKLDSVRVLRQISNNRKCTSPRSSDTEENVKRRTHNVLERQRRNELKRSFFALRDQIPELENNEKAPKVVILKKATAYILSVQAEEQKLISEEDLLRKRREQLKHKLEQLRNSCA
Chain of Transcriptional activator Myb (Homo sapiens) (P10242 whole entry, looked up): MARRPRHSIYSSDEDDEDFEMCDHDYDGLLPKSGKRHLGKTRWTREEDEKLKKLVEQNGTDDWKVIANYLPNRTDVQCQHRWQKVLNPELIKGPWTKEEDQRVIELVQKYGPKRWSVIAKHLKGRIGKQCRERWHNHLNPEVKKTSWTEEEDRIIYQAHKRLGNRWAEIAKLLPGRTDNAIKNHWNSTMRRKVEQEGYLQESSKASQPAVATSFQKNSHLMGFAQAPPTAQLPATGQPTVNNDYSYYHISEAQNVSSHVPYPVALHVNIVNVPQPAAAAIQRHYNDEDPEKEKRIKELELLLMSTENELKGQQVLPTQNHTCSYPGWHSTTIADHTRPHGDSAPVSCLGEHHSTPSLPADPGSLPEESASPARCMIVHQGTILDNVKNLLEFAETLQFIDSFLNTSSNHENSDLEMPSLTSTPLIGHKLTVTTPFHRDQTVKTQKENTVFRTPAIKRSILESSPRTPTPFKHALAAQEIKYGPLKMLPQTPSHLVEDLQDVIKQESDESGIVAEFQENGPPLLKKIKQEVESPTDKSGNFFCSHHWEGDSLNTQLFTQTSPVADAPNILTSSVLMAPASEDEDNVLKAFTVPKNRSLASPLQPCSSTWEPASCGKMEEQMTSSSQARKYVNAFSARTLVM
Chain of Oxysterols receptor LXR-beta (Homo sapiens) (P55055 whole entry, looked up, the tested form may be a part): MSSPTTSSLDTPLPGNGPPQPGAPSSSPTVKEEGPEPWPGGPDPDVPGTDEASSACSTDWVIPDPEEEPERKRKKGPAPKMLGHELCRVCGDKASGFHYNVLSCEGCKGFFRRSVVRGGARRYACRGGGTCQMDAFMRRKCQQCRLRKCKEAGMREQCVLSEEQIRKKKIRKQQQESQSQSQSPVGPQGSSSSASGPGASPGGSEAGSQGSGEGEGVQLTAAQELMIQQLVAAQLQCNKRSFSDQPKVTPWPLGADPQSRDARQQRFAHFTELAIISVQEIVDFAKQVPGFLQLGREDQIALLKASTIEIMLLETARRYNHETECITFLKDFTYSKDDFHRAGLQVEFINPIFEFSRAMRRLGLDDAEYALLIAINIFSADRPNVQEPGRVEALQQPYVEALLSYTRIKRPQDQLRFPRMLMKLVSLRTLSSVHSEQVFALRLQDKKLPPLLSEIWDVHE

For the molecule `O=S(=O)(O)C(F)(F)C(F)(F)C(F)(F)C(F)(F)C(F)(F)C(F)(F)C(F)(F)C(F)(F)F`, the outcome in test [1], in [2], in [3], in [4], in [5] and in [6] was inactive. For the same molecule, the molecule was called inactive in test [7], in test [8], in [9], in test [10], in test [11] and in test [12]. The molecule was called inactive in test [13], in test [14], in [15] and in test [16]. Also, the concentration at half-maximal activity (AC50) in test [10] is 111 µM (active); in test [11], 23 µM (active) and 48.3 µM (active); in [12] it was 135 µM (active) and 54.7 µM (active); in test [13], 108 µM (active) and 66.1 µM (active) and 240 µM (active); in test [15], 32.8 µM (active).
Turning to `Cc1cc(C)nc(NC(=O)NS(=O)(=O)c2ccccc2C(=O)OC2COC2)n1`, the molecule was classed as inactive in test [2], in [17], in test [4], in [5], in test [6] and in [9]. The result in [10], in test [13], in test [14], in [15] and in test [16] was inactive. For the same molecule, the AC50 in test [12] is 50 µM (active).
For `ClC1C(Cl)C(Cl)C(Cl)C(Cl)C1Cl` (stereo not given), the result in test [1], in [2], in test [18], in [3], in [4] and in test [5] was inactive. For the same molecule, the result in test [6], in test [7], in test [8], in test [9], in test [10] and in test [19] was inactive. The call in [12], in test [13], in test [14], in test [15] and in test [16] was inactive. The AC50 in [18] was 139 µM (active); in [12], 10.1 µM (active) and 100 µM (active); in test [13], 150 µM (active) and 77.6 µM (active); in test [15], 28.4 µM (active); in test [16], 30.1 µM (active).
